System: Fibrinogen (Alexa647-labelled)
Experiment: fibrinogen binders on compound microarrays, profiling panel, artefact control for SMM control-protein annotation, biochemical, small-molecule microarray, 635/667 nm fluorescence (AID 1131);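 note: z-score merges 667 nm fluorescence with per-spot signal-to-noise over triplicate slides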
Details: fibrinogen-A647 binding fluorescence, higher = more signal

Row | SMILES | composite z-score
1 | CC(C)c1ccc(NN2C(C(O)c3c(F)cccc3Cl)C=CC3C(=O)N(c4ccccc4)C(=O)C32)cc1 (stereo not given) | 0.935
2 | CC(C)(C)OC(=O)CC[C@@]1(C(=O)O)N=C(c2ccc(OCCCO)cc2)O[C@@H]1c1ccccc1N=[N+]=[N-] | 0.482
3 | COC(=O)C[C@@H]1C[C@H](C)[C@]2(O1)C(=O)N(Cc1ccccc1)c1ccc(NC(C)=O)cc12 | 0.458
4 | COCC1=C2[C@@H](CCc3ccccc3)OB(O)C[C@@H]2[C@@H]2C(=O)N(Cc3ccccc3)C(=O)[C@@H]2C1 | 1
5 | C=CCOC(=O)[C@@H]1[C@H]2C(=O)O[C@H](c3ccccc3)[C@H](c3ccccc3)N2[C@H](c2ccc(OCCOC(=O)[C@@H]3C[C@@H]4C(=O)NCC(=O)N4[C@@H]3c3cccc(OCCO)c3)cc2)[C@@]12C(=O)Nc1ccc(I)cc12 | 0.615
6 | C=CCC(OC(C)=O)[C@@H]1[C@@H](N(Cc2cccc3ccccc23)C(=O)c2ccc(C)cc2)c2cc(OCCCO)ccc2N1C(=O)Cc1ccc(OC)cc1 (stereo not given in full) | 0.342
7 | O=C1OCCC=C[C@H]2OC34C=CCN(Cc5ccccc5)C(=O)[C@H]3N(CCCCCO)C(=O)[C@@H]4C12 (stereo not given in full) | -1.44
8 | O=C(OCCF)C1=CCC(c2cccc(Cl)c2)O1 (stereo not given) | -0.137
9 | [N-]=[N+]=NCc1ccccc1[C@@H]1OC(c2ccc(OCCCO)cc2)=N[C@]1(Cc1ccccc1)C(=O)N1CCCCC1 | 0.39
10 | Cc1cc(C)c(C(O)C2C=CC3C(=O)N(c4ccccc4)C(=O)C3N2Nc2ccc(C#N)cc2)c(C)c1 (stereo not given) | 0.912
11 | C=C[C@@H](COC(C)=O)N(Cc1ccccc1[N+](=O)[O-])S(=O)(=O)c1ccc(Br)cc1 | 0.619
12 | COc1ccc(C#Cc2ccc3c(c2)[C@]2(C(=O)N3)[C@H](c3ccc(O)cc3)N3[C@H](c4ccccc4)[C@H](c4ccccc4)OC(=O)[C@H]3[C@@H]2C(=O)NC[C@H](O)c2ccccc2)cc1 | 0.556
13 | C=CCNC(=O)[C@@H]1[C@H]2C(=O)O[C@H](c3ccccc3)[C@H](c3ccccc3)N2[C@H](c2ccccc2OCCO)[C@@]12C(=O)Nc1ccc(C#CC3=CCCCC3)cc12 | 0.9
14 | [N-]=[N+]=NCc1ccccc1[C@@H]1OC(c2ccc(OCCCO)cc2)=N[C@]1(Cc1ccccc1N=[N+]=[N-])C(=O)NCc1ccccc1 | 0.198
15 | COCCOC(=O)N1C(=O)[C@@]2(c3cc(C#CCCO)ccc31)[C@H](c1ccccc1OCCO)N1[C@H](c3ccccc3)[C@H](c3ccccc3)OC(=O)[C@H]1[C@@H]2C(=O)N1CCN(c2ncccn2)CC1 | 0.807
16 | CCCCC=C[C@@H](NC(=O)c1ccc(C(=O)OC)cc1)c1ccccc1 | 0.875
17 | CC(C)NC(=O)[C@@H]1c2ccccc2C(=O)N(Cc2ccccc2Cl)[C@H]1c1ccc(CO)cc1 | -0.629
18 | COc1cc2c(cc1OC)CN(C(=O)[C@@H]1[C@H]3C(=O)O[C@H](c4ccccc4)[C@H](c4ccccc4)N3[C@H](c3ccccc3OCCO)[C@@]13C(=O)Nc1ccc(C#CCNC(N)=O)cc13)CC2 | 0.933

Row | SMILES | composite z-score
19 | O=C1C=CC(=O)[C@@H]2CC(COc3ccccc3)=C3[C@@H](CCc4ccccc4)OB(O)C[C@@H]3[C@H]12 | -0.0249
20 | O=C(NCc1ccccc1)[C@]1(CCS(=O)(=O)c2ccccc2)N=C(c2ccc(OCCCO)cc2)O[C@@H]1c1ccccc1 | 0.939
21 | COc1ccc(C#Cc2ccc3c(c2)[C@]2(C(=O)N3)[C@H](C(=O)NC[C@H](O)c3ccccc3)[C@H]3C(=O)O[C@H](c4ccccc4)[C@H](c4ccccc4)N3[C@@H]2c2ccc(OCCO)cc2)cc1 | 0.964
22 | CCOc1cc(C(O)C2C=CC3C(=O)N(c4ccccc4)C(=O)C3N2Nc2ccc([N+](=O)[O-])cc2)ccc1O (stereo not given) | 0.0405
23 | [N-]=[N+]=NCc1ccccc1C[C@]1(C(=O)NCCN2CCOCC2)N=C(c2ccc(OCCCO)cc2)O[C@H]1c1ccccc1N=[N+]=[N-] | 0.989
24 | C=C[C@@H](COC(C)=O)N(Cc1ccc([N+](=O)[O-])cc1)S(=O)(=O)c1ccc(Br)cc1 | 0.958
25 | COc1ccc(CCNC(=O)[C@@]2(c3ccc([N+](=O)[O-])cc3)CC(=O)N(CC34CC5CC(CC(C5)C3)C4)[C@@H]2c2ccc(CO)cc2)cc1 | 0.347
26 | COCC(=C=CC[C@H](O)c1ccc(OCCO)cc1)C[C@H](O)c1cc(Cl)cc(Cl)c1O | 0.799
27 | CO[C@H]1O[C@H](CO)[C@@H](OC(=O)Nc2ccc3c(c2)OCO3)[C@H](OC(=O)Nc2ccccc2)[C@H]1OC(=O)Nc1ccccc1 | 0.995
28 | COc1ccc(C(O)C2C=CC3C(=O)N(c4ccccc4)C(=O)C3N2Nc2ccc([N+](=O)[O-])cc2)cc1OCc1ccccc1 (stereo not given) | 0.995
29 | [N-]=[N+]=NCc1ccccc1C[C@]1(C(=O)NCC(O)CO)N=C(c2ccc(OCCCO)cc2)O[C@H]1c1ccccc1N=[N+]=[N-] (stereo not given in full) | 0.188
30 | CCOC(=O)C[C@H]1[C@H](OC(=O)Cc2ccc3c(c2)OCO3)[C@@H](NC(=O)c2ccc(-c3ccccc3)cc2)c2cc(OCCCO)ccc2N1C(=O)c1ccccc1 | 0.672
31 | CS(=O)(=O)CCOC(=O)C1=CC(CCCO)=CC(c2cccs2)N(Cc2cc3c(cc2Br)OCO3)C=C1C(=O)OCCS(C)(=O)=O (stereo not given) | 1.01
32 | COc1ccc([Si](C)(C)[C@H]2[C@H](CC(=O)N(CCO)Cc3ccccc3)O[C@@]3(C(=O)N(Cc4cccc(N5CCC5=O)c4)c4ccccc43)[C@@H]2C)cc1 | 0.279
33 | COc1cccc(C(=O)O[C@H]2CC[C@]3(C)C4=C(CCC3C2(C)C)[C@]2(C)CC[C@H]([C@H](C)CCCC(C)C)[C@@]2(C)CC4)c1 (stereo not given in full) | -0.133
34 | CC(C)NC(=O)[C@@H]1c2ccccc2C(=O)N(Cc2ccccc2)[C@H]1c1ccc(CO)cc1 | -0.367
35 | COc1ccc([Si](C)(C)[C@@H]2[C@@H](CC(=O)N(CCO)Cc3ccccc3)O[C@]3(C(=O)N(C)c4ccccc43)[C@H]2C)cc1 | 0.958
